Test systems include DU-145 prostate; K-562 leukemia; MALME-3M melanoma; MDA-MB-231 breast; RXF 393 renal; SF-268 CNS; SF-295 CNS; SF-539 CNS; UACC-257 melanoma; M14 melanoma; HCT-15 colon; HT29 colon; SNB-75 CNS; SNB-19 CNS; U251 CNS; PC-3 prostate; UACC-62 melanoma; LOX IMVI melanoma; SK-MEL-28 melanoma.
Holding throughout (experiment): NCI-60 one-dose screen, 48 h (100 = growth as untreated, 0 = no growth, -100 = all killed)
Conditions in all cases: 10 µM unless noted

The panel holds about 83,000 compounds, 20% with a hit somewhere; the sample as a whole holds those more often.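 Each cell line was grown in a 96-well plate and treated with one concentration of compound for 48 hours. Values below 10 were considered active.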 Values without a mark were called inactive. The source made the active and inactive calls.

These results are taken from PubChem BioAssay (NCI).

With `Cc1ccc(-c2onc3c(=O)[nH]nc(-c4ccccc4)c23)cc1`, the growth is 19.4% in the assay with DU-145 prostate; 14.7% with K-562 leukemia; 82.6% in the assay on MALME-3M melanoma; 34.9% in the assay on MDA-MB-231 breast; 31.8% in the assay on RXF 393 renal; 48.6% in the assay on SF-268 CNS. Moreover, the growth is 23.7% with SF-295 CNS; -4.93% (active) in the assay with SF-539 CNS; 47.3% in the assay with UACC-257 melanoma; 23.2% in the assay with M14 melanoma; 31.7% with HCT-15 colon; -3.08% (active) in the assay on HT29 colon. Besides, the growth in the assay with SNB-75 CNS was 10.1%; in the assay with SNB-19 CNS, 31.3%; in the assay on U251 CNS, 20.3%; in the assay on PC-3 prostate, 25.8%; in the assay with UACC-62 melanoma, 44.8%; in the assay on LOX IMVI melanoma, 37.6%. For the same molecule, the growth in the assay with SK-MEL-28 melanoma is 66.9%.

`COc1cc2c(cc1-c1c(C)noc1C)ncc1nc(C3CCOCC3)n([C@@H](C)COC(F)F)c12`: the growth was 73.1% in the assay with DU-145 prostate; 34.2% in the assay with K-562 leukemia; 66.3% in the assay on MALME-3M melanoma; 42.8% in the assay on MDA-MB-231 breast; 59.4% in the assay on RXF 393 renal; 70.8% with SF-268 CNS. Besides, the growth was 52% in the assay on SF-295 CNS; 31.8% with SF-539 CNS; 36.7% in the assay on UACC-257 melanoma; 41% in the assay on M14 melanoma; 24.5% in the assay on HCT-15 colon; 18.8% in the assay on HT29 colon. For the same molecule, the growth in the assay with SNB-75 CNS is 28.7%; with SNB-19 CNS, 56.6%; in the assay with U251 CNS, 53.3%; in the assay with PC-3 prostate, 39.2%; with UACC-62 melanoma, 20.7%; with LOX IMVI melanoma it was 24.2%. Moreover, the growth in the assay with SK-MEL-28 melanoma was 53.5%.

Take `CCC(=O)c1ccc(Cl)s1`: the growth was 111% in the assay on DU-145 prostate; 109% with K-562 leukemia; 115% in the assay on MALME-3M melanoma; 106% with MDA-MB-231 breast; 115% with RXF 393 renal; 94.8% with SF-268 CNS. Moreover, the growth in the assay with SF-295 CNS is 113%; in the assay with SF-539 CNS it was 114%; in the assay with UACC-257 melanoma it was 104%; with M14 melanoma it was 103%; in the assay on HCT-15 colon it was 105%; with HT29 colon, 96.9%. The growth was 91.4% in the assay with SNB-75 CNS; 102% in the assay on SNB-19 CNS; 94.6% in the assay on U251 CNS; 98.4% with PC-3 prostate; 106% with UACC-62 melanoma; 107% in the assay on LOX IMVI melanoma. In addition, the growth in the assay on SK-MEL-28 melanoma was 99.6%.

Turning to `CCCOc1cc2ccccc2cc1C(=O)Nc1nc(N)c2c(ccc3nccc32)[nH]1`, the growth in the assay on DU-145 prostate was -65.8% (active); in the assay on K-562 leukemia, -28.9% (active); in the assay on MALME-3M melanoma, -76.1% (active); in the assay on MDA-MB-231 breast, -67.1% (active); with RXF 393 renal it was -77.1% (active); in the assay with SF-268 CNS, -68.6% (active). The growth is -76.6% (active) with SF-295 CNS; -77.7% (active) in the assay with SF-539 CNS; -77.6% (active) in the assay with UACC-257 melanoma; -69.8% (active) in the assay with M14 melanoma; -44.7% (active) with HCT-15 colon; -63.3% (active) in the assay on HT29 colon. Further, the growth in the assay on SNB-75 CNS is -90.3% (active); in the assay on SNB-19 CNS, -76.4% (active); in the assay on U251 CNS, -83.5% (active); in the assay with PC-3 prostate, -27.9% (active); in the assay on UACC-62 melanoma it was -81% (active); with LOX IMVI melanoma, -73.7% (active). In addition, in the assay with SK-MEL-28 melanoma, the growth is -84.9% (active).

For `COc1cc(-c2nc3cc(Cl)c(Cl)cc3[nH]2)ccc1OCC(=O)N=Nc1c(O)[nH]c2ccccc12`, the growth with DU-145 prostate is -69.9% (active); in the assay on K-562 leukemia, -32.4% (active); in the assay on MALME-3M melanoma, -94% (active); with MDA-MB-231 breast, -82.2% (active); in the assay with RXF 393 renal, -75.9% (active); in the assay on SF-268 CNS, -34.9% (active). Also, the growth was -87.5% (active) in the assay on SF-295 CNS; -87.3% (active) with SF-539 CNS; -60.2% (active) in the assay on UACC-257 melanoma; -76.1% (active) in the assay on M14 melanoma; 64.4% in the assay on HCT-15 colon; -23.1% (active) in the assay with HT29 colon. Also, the growth with SNB-75 CNS is -90% (active); in the assay on SNB-19 CNS it was 0.731% (active); in the assay with U251 CNS, -92% (active); in the assay on PC-3 prostate it was -59.3% (active); in the assay on UACC-62 melanoma, -93.9% (active); in the assay with LOX IMVI melanoma it was -100% (active). For the same molecule, in the assay with SK-MEL-28 melanoma, the growth was -93.4% (active).

Consider `O=C1Nc2c(ccc(Cl)c2Cl)/C1=C\c1ccc(C(F)(F)F)cc1`, for which the growth in the assay with DU-145 prostate is 97.3%; in the assay with K-562 leukemia it was 32.8%; in the assay on MALME-3M melanoma it was 96.5%; in the assay on MDA-MB-231 breast, 81.9%; with RXF 393 renal, 77.4%; in the assay on SF-268 CNS it was 91.6%. Also, the growth is 77.2% in the assay on SF-295 CNS; 88.1% with SF-539 CNS; 97.5% in the assay with UACC-257 melanoma; 98% in the assay on M14 melanoma; 81.9% in the assay on HCT-15 colon; 74.4% in the assay on HT29 colon. Also, the growth in the assay on SNB-75 CNS is 73.4%; in the assay on SNB-19 CNS, 81.6%; in the assay with U251 CNS, 74.2%; with PC-3 prostate, 62.5%; in the assay with UACC-62 melanoma it was 61.9%; with LOX IMVI melanoma, 67%. The growth in the assay with SK-MEL-28 melanoma is 97.4%.

`O=C(O)COc1ccc(Cl)cc1C1CCCCC1`: the growth with DU-145 prostate was 110%; in the assay on K-562 leukemia, 91.8%; with MALME-3M melanoma it was 104%; in the assay on MDA-MB-231 breast, 98.5%; in the assay with RXF 393 renal it was 102%; in the assay with SF-268 CNS, 102%. The growth was 109% in the assay with SF-295 CNS; 107% in the assay with SF-539 CNS; 114% with UACC-257 melanoma; 102% in the assay on M14 melanoma; 106% in the assay with HCT-15 colon; 104% in the assay with HT29 colon. Also, the growth is 88.1% with SNB-75 CNS; 99.9% in the assay with SNB-19 CNS; 102% with U251 CNS; 102% in the assay with PC-3 prostate; 95.6% in the assay with UACC-62 melanoma; 106% with LOX IMVI melanoma. In addition, in the assay on SK-MEL-28 melanoma, the growth is 108%.

With `Cc1ncc(C(=O)Nc2ccc(CN3CCN(C)CC3)c(C(F)(F)F)c2)cc1C#Cc1cnc2cccnn12`, the growth was 5.5% (active) in the assay on DU-145 prostate; 0.556% (active) in the assay with K-562 leukemia; -72% (active) with MALME-3M melanoma; -1.12% (active) in the assay with MDA-MB-231 breast; -58.1% (active) in the assay with RXF 393 renal; -29.8% (active) with SF-268 CNS. In addition, the growth was 8.94% (active) in the assay on SF-295 CNS; -52.2% (active) with SF-539 CNS; -2.41% (active) in the assay on UACC-257 melanoma; -79.9% (active) with M14 melanoma; 4.12% (active) in the assay on HCT-15 colon; 0.719% (active) in the assay with HT29 colon. Besides, the growth with SNB-75 CNS is -71.7% (active); with SNB-19 CNS, 7.27% (active); in the assay with U251 CNS it was 7.52% (active); in the assay with PC-3 prostate, 5.7% (active); in the assay on UACC-62 melanoma, -16.9% (active); with LOX IMVI melanoma, -18.3% (active). The growth in the assay with SK-MEL-28 melanoma is -14.4% (active).
